Test results published in PubChem BioAssay AID651791 (National Center for Advancing Translational Sciences (NCATS), 2012).
Results filed as inconclusive are left out. Active and inactive are the calls of the source. Calls come from the whole dose curve; as a rule, active = well fitted inhibition curve with a large enough effect; inconclusive = small, poorly fitted or top-dose-only effect; inactive = no such curve, though single readings can be large or run the other way.

Experiment: InCell qHTS Assay for Inhibitors of the mTORC1 Signaling Pathway in MEF (Tsc2-/-, p53-/-) Cells: Hit Validation;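 note: phospho-S6 Ser235/236 signal normalized to propidium iodide cell count per well; nearly all actives have a fitted effect of over 75% in size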
Settings: phospho-rpS6 immunofluorescence, 24 h; activity change, negative = inhibition: at 38.3 µM (top of the series)
Potency is the fitted concentration of half-maximal effect.

SMILES | activity change, negative = inhibition [%] | Potency
Cc1cccc(C)c1Nc1sc(C(=O)c2ccccc2)c(N)c1S(=O)(=O)c1ccccc1 | -100 | –
Cc1cc(C)c(NC(=O)Cn2c(=O)n(Cc3ccc(C(=O)NCc4ccc5c(c4)OCO5)cc3)c(=O)c3ccccc32)c(C)c1 | – | 3290 nM (active)
CCOC(=O)c1c(NC(=O)c2ccc(S(=O)(=O)N3CCC(C)CC3)cc2)sc2c1CCN(C)C2 | 1.72 | –
CCNc1nc2c(c(=O)[nH]c(=O)n2C)n1CC(O)COc1ccc(Cl)cc1Cl (configuration not stated) | -100 | –
Cc1ccc([C@H]2Nc3ccc(S(=O)(=O)Nc4cccc(Cl)c4C)cc3[C@H]3C=CC[C@H]32)cc1 | -100 | –
CCOc1ccc(NC(=O)CSc2oc(-c3ccc(F)cc3)nc2S(=O)(=O)c2ccc(C)cc2)cc1 | – | 4650 nM (active)
CCOC(=O)c1ccc(N2C(=O)c3n[nH]c(-c4cccs4)c3C2c2cccc(F)c2)cc1 (configuration not stated) | -100 | –
COc1cc(CNc2ccc3c(c2)ncn3C(C)C)cc(OC)c1OC | -100 | –
CC(C)N(C(=O)Cn1cc(S(=O)(=O)Cc2ccc(Cl)cc2)c2ccccc21)C(C)C | -100 | –
CCOc1ccc(NC(=O)CN2C(=O)C(c3ccc(Cl)cc3)=NC2(C)C)cc1 | -100 | –
CCn1c(CN2CCC(C)CC2)nc2cc(NC(=O)c3ccccc3[N+](=O)[O-])ccc21 | -100 | –
CC(CNC(=O)c1ccc(Nc2nc3ccccc3n3nnnc23)cc1)c1ccccc1 (configuration not stated) | -100 | –
Cc1oc(-c2ccccc2F)nc1Cn1c(SCc2cccc(Cl)c2)nc2ccncc21 | -100 | –
CCS(=O)(=O)c1ccccc1C(=O)N(Cc1cccnc1)c1nc2cc(C)c(C)cc2s1 | -100 | –
CN(c1ccccc1)S(=O)(=O)c1ccc(NC(=O)c2nc(S(C)(=O)=O)ncc2Cl)cc1 | – | 2070 nM (active)
Cc1ccccc1CN1C(=O)C(O)(CC(=O)c2cccc(Br)c2)c2ccccc21 (configuration not stated) | -100 | –
COc1ccc(CCNC(=O)c2ccc3c(c2)N(Cc2ccccc2)CCS3)cc1OC | -100 | –
CCc1ccc2ncc(S(=O)(=O)c3ccc(Cl)cc3)c(N3CCN(CC)CC3)c2c1 | -100 | –
CCC(C)Sc1oc(-c2ccco2)nc1S(=O)(=O)c1ccc(C)cc1 (configuration not stated) | -100 | –

SMILES | activity change, negative = inhibition [%] | Potency
CC(C)S(=O)(=O)c1oc(-c2cccs2)nc1S(=O)(=O)c1ccc(F)cc1 | – | 1470 nM (active)
CN(C)c1ccc(NC(=O)Cn2cc(S(=O)(=O)Cc3ccccc3Cl)c3ccccc32)cc1 | -29.2 | –
Cc1cc(C)cc(OCC(=O)Nc2cccc(-c3nc4ccccc4[nH]3)c2)c1 | -100 | –
FC(F)(F)c1cccc(Nc2c3c(nc4ccc(Cl)cc24)CCC3)c1 | -100 | –
CCCOC(=O)c1c(C)oc2c1cc(NS(=O)(=O)c1ccc(OCC)cc1)c1ccccc12 | -15.2 | –
CCOc1ccc(Nc2nc(-c3cccc(Cl)c3)c3c(n2)-c2ccccc2OC3)cc1 | -100 | –
COc1cc(Cl)c(C)cc1NC(=O)C1CCN(c2nc3ccccc3n3cccc23)CC1 | -100 | –
CCCN1C(=O)C(Cc2nc3ccccc3c(=O)n2CC)c2cc(Br)ccc21 (configuration not stated) | -100 | –
CCCCNC(=O)CSc1nc2nc(C)c(Cc3ccccc3C)c(C)n2n1 | -100 | –
Cc1cccc(Oc2coc3cc(OCC(=O)NC4CCCCC4)ccc3c2=O)c1 | -100 | –
Cc1c(C(=O)OC2CCC(C)CC2)[nH]c2c1C(=O)CC(c1ccccc1Cl)C2 (configuration not stated) | -100 | –
COc1ccc(-c2ccc(CCC(=O)O)n2-c2ccccc2O)cc1 | -7.96 | –
COc1ccc(Nc2nc(N)c3cc(OC)c(OC)cc3n2)cc1 | -100 | –
Cc1nn(C(C)C(=O)NC2CCCCC2)c(=O)c2c1sc1ccccc12 (configuration not stated) | -100 | –
CCOC(=O)Cc1ccc(NC(=O)n2ncc3cc(Cl)ccc32)cc1 | -100 | –
CCCS(=O)(=O)c1ncc(Cl)c(C(=O)N2CCN(c3ccc(OC)cc3)CC2)n1 | – | 1850 nM (active)
CCN(CCCNC(=O)c1cc2c(=O)[nH]c3ccccc3c2s1)c1ccccc1 | -100 | –
O=C(Nc1cccc(C(F)(F)F)c1)c1cnn(-c2cccc(F)c2)c1C1CCNCC1 | -100 | –
